An excerpt weighted towards active compounds, which were near 6% of everything screened.
D1 ag = human D1 receptor agonism | P21728 | HEK293 T-REx D1 cells, calcium flux, agonist mode | activation, % at 2 µM | actives 1% (n = 360,000) | AID 504660; in the data active = activation above about 30%
Target sequence (P21728 whole entry, looked up): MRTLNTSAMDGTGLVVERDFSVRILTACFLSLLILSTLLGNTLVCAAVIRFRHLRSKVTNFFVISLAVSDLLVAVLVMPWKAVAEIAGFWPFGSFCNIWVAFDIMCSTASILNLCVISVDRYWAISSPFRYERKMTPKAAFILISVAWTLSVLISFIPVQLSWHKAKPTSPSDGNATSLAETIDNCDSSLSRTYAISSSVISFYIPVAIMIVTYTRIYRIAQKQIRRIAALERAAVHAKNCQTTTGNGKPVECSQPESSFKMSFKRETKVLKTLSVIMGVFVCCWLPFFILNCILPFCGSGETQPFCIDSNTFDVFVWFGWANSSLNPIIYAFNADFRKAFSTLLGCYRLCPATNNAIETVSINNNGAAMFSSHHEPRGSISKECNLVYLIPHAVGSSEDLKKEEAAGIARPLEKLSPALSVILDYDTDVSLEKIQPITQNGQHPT
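Agonism was scored from calcium flux recorded over 180 s (1 read/s) after pintool compound addition, following a 10-cycle baseline. Cells were inducible force-coupled HEK293 TREx D1, plated overnight at 30 C and loaded with no-wash calcium dye.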
D3 antag = D3 dopamine receptor (human) antagonism. P35462. D3R cells, DiscoveRx beta-arrestin luminescence, antagonist mode; hits give low values. max response, negative = inhibition, %. actives 2.5% (n = 360,000). AID 652054; in the data active = max response below about -50%; inconclusive = no clear call, values can overlap the other calls
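Cells plated overnight at 1500 cells/well, then exposed to library compounds with dopamine controls for 90 minutes at 37 degrees C. DiscoveRx reagent added for 30–60 minutes at room temperature; luminescence read, quantitative HTS format.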
D1 antag = human D1 dopamine receptor antagonism | AID 504652 | actives 3.2% (n = 360,000) | HEK293 TREx D1 cells, calcium flux, dopamine EC80; hits give low values | activity change, negative = inhibition, % at 10 µM | P21728; in the data active = activity change below about -30%
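Kinetic fluorescence of a calcium dye serves as the read-out. D1-expressing Hek293 Trex cells, induced overnight at 30 C, are exposed to compound for 180 s before an EC80 dopamine addition, then read 180 s further.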
D1 potentiator = enhances dopamine response at the human D1 receptor | P21728 | HEK293 TREx D1 cells, calcium flux, dopamine EC20 potentiation | potentiation, % at 10 µM | actives 0.036% (n = 360,000) | AID 504651; in the data active = potentiation above about 30%
DRD3 agonist = D3 dopamine receptor (human) agonism; max activation, %; actives 0.58% (n = 410,000); AID 652048; D3R DiscoveRx beta-arrestin cells, luminescence, 90 min; P35462; in the data active = max activation above about 30%
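Agonist mode: compounds and dopamine controls were applied to plated cells for 90 min at 37 degrees C after an overnight attachment at 1500 cells/well. Luminescent read-out followed 30 - 60 minutes at room temperature with DiscoveRx detection reagent.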
Each line names hits and unclear results; the compound was inactive in the other large screens; ! = not active in a repeat.

O=C(/C=C/c1cccc([N+](=O)[O-])c1)c1cccs1	D3 antag -58
CCOc1ccc(N(C)C(=O)C2CCN(S(=O)(=O)c3c(C)noc3/C=C/c3ccc(C)cc3)CC2)cc1	none (no result: D3 antag)
CC(C)=CCN1CCN(Cc2ccc(C#CC(C)(C)O)s2)CC1CCO (stereo unspecified)	D1 antag -36.7
O=C1Cc2ccccc2Sc2cc(OCCCN3CCCCC3)ccc21	D3 antag -53.0
Cc1ccc(N(C)S(=O)(=O)c2cccc(C(=O)NCC(c3ccco3)N3CCCC3)c2)cc1 (stereo unspecified)	D3 antag -69.1
Cc1ccc(NC(=O)CCNS(=O)(=O)c2cccc3nonc23)cc1Cl	D1 antag -32!
COc1cc(C(C)=O)ccc1OCC(=O)N1CCC(Cc2ccccc2)CC1	none (no result: D1 ag, D1 antag, D1 potentiator)
O=C(CN1C(=O)c2ccccc2S1(=O)=O)N1CCOCC1	D1 antag -34
O=C(CCN1C(=O)COc2ccccc21)NCCCN1CCc2ccccc2C1	D3 antag -92.8
O=C(O)c1ccc(NS(=O)(=O)Cc2ccc(Cl)c(Cl)c2)cc1	none (no result: D1 ag, D1 antag, D1 potentiator)
COc1ccc(NC(=O)CN2CCN(Cc3ccc(F)cc3)S2(=O)=O)cc1Cl	none (no result: D3 antag)
COc1cccc(OCCCn2c(-c3ccc(Cl)cc3)nc3ccccc3c2=O)c1	none (no result: D3 antag)
Cc1ccc(NC(=O)CN(C)C(=O)CSc2nc(C)cs2)cc1	D3 antag -62
Nc1ccc(C2CCCc3nonc32)c2nonc12 (stereo unspecified)	D3 antag -63
COc1ccccc1-n1cnc2cc(NS(=O)(=O)c3ccc(Br)cc3)ccc21	D1 antag -39
CCCSc1ncc(Cl)c(C(=O)Nc2sc3c(c2C(=O)OC)CCCC3)n1	none (no result: D3 antag)
OCc1nc2ccccc2n1CCCCOc1ccccc1	none (no result: D1 ag, D1 antag, D1 potentiator)
Cn1c(-c2c(N)n(-c3ccccc3)c3nc4ccccc4nc23)nc2ccccc21	D1 ag 50.5
CNC(=S)NC1CC2CCCC(C1)N2Cc1ccco1 (stereo unspecified)	none
COc1ccc(/C=C/C(=O)c2ccc(OC)cc2OC)c(OC)c1	DRD3 agonist 35
O=C(O)CCSc1nc2ccccc2s1	D3 antag -71.9
CC(=O)Nc1ccc(C(=O)OCC(=O)c2ccc(S(=O)(=O)N3CCCCC3)cc2)cc1	none
CCOc1ccc(CNC(=O)c2cnc3sc(N4CCOCC4)nn3c2=O)cc1	D1 antag -61 (no result: D3 antag)
COc1ccc(NC(=O)CSC2=Nc3ccccc3C3=NC(CC(=O)NCc4ccc5c(c4)OCO5)C(=O)N23)cc1 (stereo unspecified)	none (no result: D3 antag)
CC(=O)Cc1nsc(NC(=O)c2ccc(F)cc2)n1	D1 antag -80
O=C(Nc1cccc(S(=O)(=O)NC2=NCCC2)c1)c1cc(-c2ccccn2)nc2ccccc12	none
Cc1ccc(Cn2ccnc2SCC(=O)Nc2nc3ccccc3s2)cc1	none (no result: D3 antag)
COc1cc(CNC(C)c2ccccc2)cc(Cl)c1OCC(=O)Nc1ccccc1 (stereo unspecified)	D1 ag 64.1 (no result: D1 antag)
O=C(CSC1=NS(=O)(=O)c2ccccc2N1)Nc1cccc(F)c1	none
O=S(=O)(Cc1ccc(Cl)cc1)NCc1ccc2c(c1)OCO2	D1 antag -36
COc1ccc(S(=O)(=O)N2CCC3CC2c2c(-c4ccc(C(F)(F)F)cc4)cccc23)cc1 (stereo unspecified)	DRD3 agonist 52 (no result: D1 ag, D1 antag, D1 potentiator)
CCOC(=O)C1CCCN(S(=O)(=O)c2ccc3c4c(cccc24)C(=O)N3CC)C1 (stereo unspecified)	D1 antag -32 (no result: D1 potentiator)
O=C(NCc1ccccc1Cl)C1CCC(=O)N(CCCN2CCCC2=O)C1 (stereo unspecified)	none
CC(=O)c1cccc(OCC(O)CNCCc2ccc(Cl)cc2)c1 (stereo unspecified)	none
COc1ccc(NC(=O)c2oc3ccc(S(=O)(=O)N(C)C4CCCCC4)cc3c2C)cc1Cl	D1 antag -30 (no result: D3 antag)
CCOc1ccc(NC(=O)c2ccc(NC(=O)CCS(=O)(=O)c3cccs3)cc2)cc1	none (no result: D3 antag)
Clc1ccc(-c2nnn3c2nc(NC2CCCCC2)c2ccccc23)cc1	none (no result: D3 antag)
COc1ccccc1C(=O)N1CC(=O)Nc2ccc(C)cc2C1c1ccc(F)cc1 (stereo unspecified)	D3 antag inconclusive
CCN1C(=O)[C@H]2[C@@H](c3ccc(-c4ccc(OC)cc4)c(OC)c3)N[C@@](C)(C(=O)OC)[C@H]2C1=O	none
O=C(Cn1nc(-c2ccccc2)ccc1=O)NCCN1CCN(c2cccc(Cl)c2)CC1	D3 antag -60
CCN(C(=O)COC(=O)c1cnccn1)c1cccc2ccccc12	none (no result: D1 ag, D1 antag, D1 potentiator)
Cc1cccc(OCC(=O)OCc2cc(=O)n3nc(C4CC4)sc3n2)c1	none (no result: D3 antag)
CC(C)(C)N(Cc1ccccc1)C(=O)COC(=O)c1cccc([N+](=O)[O-])c1	none
CCc1c(C)sc2nc(C(C)C)nc(SCC(=O)N3CCc4ccccc4C3)c12	DRD3 agonist 50
CCCN(C(=O)Cn1ncc2c(=O)oc3ccccc3c21)c1cccc(C)c1	none
COc1ccc(NC(=O)c2ccc(C)cc2)cc1	none
COCCN(C(=O)COC(=O)COc1ccc(Cl)c(C)c1)c1c(N)n(Cc2ccccc2)c(=O)[nH]c1=O	none
COc1cc(OC)cc(C(=O)Nn2cnnc2)c1	none
COc1ccc2[nH]c3c(N4CCc5ccccc5C4)ncnc3c2c1	D1 antag -32.1
CCOc1ccc(CCNC(=O)c2cc3c(-c4ccccc4F)nn(C)c3s2)cc1	none (no result: D3 antag)
O=S1(=O)C[C@@H](O)[C@@H](Nc2ccccc2)C1	none
COc1ccc(NC(=O)C2C(=O)N(C)C3(C)CC2c2ccccc2O3)cc1 (stereo unspecified)	D1 antag -32
Cc1cc(/C=C(\C#N)C(=O)NCC2CCCO2)c(C)n1-c1ccc(Cl)cc1 (stereo unspecified)	D3 antag inconclusive, D1 antag -35
CN(C)CCCN(C(=O)c1nc2ccccc2s1)c1nc2ccc(F)cc2s1	none (no result: D1 ag, D1 antag, D1 potentiator)
O=C(CN1C(=O)c2ccccc2C1=O)N1CCN(c2ccccn2)CC1	D1 antag -30
COc1cc2sc3ccc(-c4ccc(CN5CCOCC5)cc4)cc3c(=O)c2cc1OC	DRD3 agonist 118 (no result: D1 ag, D1 antag, D1 potentiator)
CCCn1c(=N)c(C(=O)NC2CCCC2)cc2c(=O)n3cc(C)ccc3nc21	none (no result: D3 antag)
Cc1ccc2cc(CN(CCN3CCCC3)C(=O)Nc3ccc(F)cc3)c(=O)[nH]c2c1C	D3 antag -77.7
CN(C)CCCN(C(=O)c1ccc(C(=O)c2ccccc2)cc1)c1nc2cc3c(cc2s1)OCO3	D1 ag 62.2, D3 antag -55.4
CCc1ccc(C2=CC(c3c(F)cccc3Cl)n3c(nc4ccccc43)N2)cc1 (stereo unspecified)	D1 ag 39 (no result: D3 antag)
CCCCCCCCCC(=O)N1c2ccccc2NC(=O)C1CC(=O)Nc1ccc(C(=O)O)cc1 (stereo unspecified)	D1 ag 39

Compound activity deposited in PubChem BioAssay by National Center for Advancing Translational Sciences (NCATS).
